Source: PubChem BioAssay (NCATS)
Results filed as inconclusive are left out. Entries that show only a call come without a potency. Values without a mark were called inactive. Calls of active or inactive are those of the source. The call rests on the fitted dose curve; in most records, active means well fitted curve in the direction sought with a large enough effect; inconclusive means small, poorly fitted or top-dose-only effect, or another doubt; inactive means no such curve, though single readings can be large; an effect the other way counts as inactive or inconclusive.

Legend:
C33A = assay: Primary qHTS to identify gynecologic anti-cancer compounds using libraries of approved drugs and bioactive compounds (AID 1345084); conditions: Gynecologic cancer cell panel viability, ATPlite luminescence, 48 h; series mostly up to 57.5 µM; further: nearly all actives have a fitted effect of over 55% in size; further: potency means the concentration at half of the fitted maximal effect
How it was run: (§1)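 Cells, 1,000 per well, plated 16 h, then exposed 48 h at 37 C to compounds. Viability by ATPlite luminescence after 15 min at room temperature.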

CAOV3 = assay: as above; conditions: Gynecologic cancer cell panel viability, ATPlite luminescence, 48 h; series mostly up to 57.5 µM
How it was run: as §1

NIH3T3 = assay: qHTS assay to identify novel small-molecules to repurpose for Merkel cell carcinoma treatment (AID 1296009); conditions: MCC and control cell lines, CellTiter-Glo viability, 72 h; at 44.8 µM (top of the series) unless noted; further: nearly all actives have a fitted effect of over 60% in size
How it was run: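 Luminescence from CellTiter-Glo, read 10 min after addition at room temperature, reported viability following a 72 hr, 37 degree celsius treatment with NPC or MIPE compounds in titration; values normalized to plate controls.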

CASKI = assay: Primary qHTS to identify gynecologic anti-cancer compounds using libraries of approved drugs and bioactive compounds (AID 1345084); conditions: Gynecologic cancer cell panel viability, ATPlite luminescence, 48 h; series mostly up to 57.5 µM; further: nearly all actives have a fitted effect of over 55% in size; further: potency means the concentration at half of the fitted maximal effect
How it was run: as §1

## Cc1ccc(C(=O)Nc2ccc(Oc3cc4cnn(C)c4cc3-c3cn[nH]c3)c(F)c2)c(=O)n1-c1ccc(F)cc1
C33A
  Potency: inactive
CAOV3
  Potency: 8.91 µM (active)

## C[C@H]1C[C@H]2[C@@H]3CCC4=CC(=O)C=C[C@]4(C)[C@@]3(F)[C@@H](O)C[C@]2(C)[C@@]1(O)C(=O)COP(=O)(O)O
NIH3T3
  outcome: inactive
C33A
  Potency: inactive
CASKI
  Potency: inactive

## CC(=O)[C@@H]1CC[C@]2(C(=O)O)CC[C@]3(C)C(CCC4[C@@]5(C)CC[C@H](O)C(C)(C)C5CC[C@]43C)C12 (some centres undefined)
NIH3T3
  outcome: inactive [at 17.4 µM]
C33A
  Potency: inactive
CASKI
  Potency: inactive

## O=C1NC(=Nc2ccccc2F)S/C1=C\c1ccc(C(=O)O)cc1
C33A
  Potency: inactive
CAOV3
  Potency: inactive

## CC(C)(O)CNc1nc(Nc2ccnc(C(F)(F)F)c2)nc(-c2cccc(C(F)(F)F)n2)n1
C33A
  Potency: inactive
CAOV3
  Potency: inactive
CASKI
  Potency: inactive

## CC(/C=C/C1(O)C(C)(C)CC(O)CC1(C)O)OC1OC(CO)C(O)C(O)C1O (centres undefined)
NIH3T3
  outcome: inactive [at 17.4 µM]
C33A
  Potency: inactive
CASKI
  Potency: inactive

## CCn1c2ccccc2c2cc(CNC)ccc21
NIH3T3
  outcome: inactive
C33A
  Potency: inactive
CASKI
  Potency: inactive

## C[C@@H]1O[C@@H](O[C@H]2[C@H](OC(=O)C34CCC(C)(C)CC3C3=CCC5C6(C)CC(O)C(O[C@@H]7O[C@H](CO)[C@@H](O)[C@H](O)[C@H]7O)C(C)(C(=O)O)C6CCC5(C)C3(CO)CC4)O[C@H](C)[C@H](O)[C@@H]2O)[C@H](O)[C@H](O)[C@H]1O[C@@H]1OC[C@@H](O)[C@H](O)[C@H]1O (some centres undefined)
C33A
  activity change, negative = cytotoxicity: 7.58% [at 11.6 µM]
CAOV3
  activity change, negative = cytotoxicity: 18.2% [at 11.6 µM]
CASKI
  activity change, negative = cytotoxicity: 8.6% [at 11.6 µM]

## COc1ccc([C@@H]2N[C@H](C(=O)O)Cc3c2[nH]c2ccccc32)cc1CN1CCN(c2ccccc2F)CC1
NIH3T3
  outcome: inactive
C33A
  Potency: inactive
CASKI
  Potency: inactive

## CCC(CC)n1ccc2c(C(=O)NCc3c(C)cc(C)[nH]c3=O)cc(C#N)cc21
C33A
  Potency: inactive
CAOV3
  Potency: inactive
CASKI
  Potency: inactive

## C=CC1(C)C=C2C(=O)CC3C(C)(C)CCCC3(C(=O)O)C2(O)CC1 (centres undefined)
C33A
  Potency: inactive
CAOV3
  Potency: inactive
CASKI
  Potency: inactive

## C#C[C@]1(O)CC[C@H]2[C@@H]3CCC4=C/C(=N/O)CC[C@@H]4[C@H]3CC[C@@]21CC
NIH3T3
  outcome: inactive
CAOV3
  Potency: inactive

## N[C@@H](CC(=O)N1CCn2c(nnc2C(F)(F)F)C1)Cc1[nH]nc2c(F)c(F)ccc12
C33A
  Potency: inactive
CAOV3
  Potency: inactive
CASKI
  Potency: inactive

## CC(=O)O[C@H]1CC[C@@]2(CI)C(=CC[C@@H]3[C@@H]2CC[C@]2(C)[C@@H]([C@H](C)CCCC(C)C)CC[C@@H]32)C1
NIH3T3
  outcome: inactive [at 9.27 µM]
C33A
  activity change, negative = cytotoxicity: 15% [at 11.6 µM]
CASKI
  activity change, negative = cytotoxicity: -2.47% [at 11.6 µM]

## CCOc1cc2ncc(C#N)c(Nc3ccc(OCc4ccccn4)c(Cl)c3)c2cc1NC(=O)/C=C/CN(C)C
C33A
  Potency: inactive
CAOV3
  Potency: inactive

## Cc1cc(C)c(S(=O)(=O)N(Cc2ccc(-c3cccc(S(C)(=O)=O)c3)cc2)Cc2ccc(C(F)(F)F)o2)c(C)c1
NIH3T3
  outcome: inactive
C33A
  Potency: inactive
CASKI
  Potency: inactive

## CC(CCC1C(C(=O)O)=CC(=O)CC1(C)C)O[C@@H]1O[C@H](CO)[C@@H](O)[C@H](O)[C@H]1O (some centres undefined)
NIH3T3
  outcome: inactive
C33A
  Potency: inactive
CASKI
  Potency: inactive

## CON(C)C(=O)N1N=C(c2cc(F)ccc2F)S[C@@]1(CCCN)c1ccccc1
C33A
  Potency: inactive

## Cc1ccc(Sc2cncc3sc(C(N)=O)cc23)cc1
NIH3T3
  outcome: inactive
CAOV3
  Potency: inactive

## C=C(C)[C@@H](C)[C@H]1O[C@]23C[C@]4(CO2)C(CCC2[C@@]5(C)CC[C@H](O[C@@H]6OC[C@H](O)[C@H](O[C@@H]7O[C@H](CO)[C@@H](O)[C@H](O)[C@H]7O)[C@H]6O[C@@H]6O[C@@H](CO)[C@H](O)[C@H]6O)C(C)(C)C5CC[C@]24C)C3[C@@](C)(O)[C@@H]1OC(C)=O (some centres undefined)
NIH3T3
  outcome: inactive [at 9.27 µM]
C33A
  activity change, negative = cytotoxicity: 0.663% [at 11.6 µM]
CASKI
  activity change, negative = cytotoxicity: -5.16% [at 11.6 µM]

## O=C(c1ccc(F)cc1)C1CCN(CCn2c(=O)nc3n(c2=O)CCCC3)CC1
C33A
  Potency: inactive
CAOV3
  Potency: inactive

## C=CCc1ccc(O[C@@H]2O[C@H](CO)[C@@H](O)[C@H](O)[C@H]2O)c(OC)c1
NIH3T3
  outcome: inactive
C33A
  Potency: inactive
CASKI
  Potency: inactive

## C[C@@H]1O[C@@H](O[C@H]2[C@H](O[C@H]3CC[C@@]4(C)C(CC[C@]5(C)C4CC=C4[C@@H]6CC(C)(C)CC[C@]6(C(=O)O)CC[C@]45C)[C@]3(C)CO)OC[C@H](O)[C@@H]2O)[C@H](O)[C@H](O[C@@H]2OC[C@@H](O)[C@H](O)[C@H]2O)[C@H]1O (some centres undefined)
C33A
  activity change, negative = cytotoxicity: -12% [at 11.6 µM]
CAOV3
  activity change, negative = cytotoxicity: -8% [at 11.6 µM]
CASKI
  activity change, negative = cytotoxicity: -1.75% [at 11.6 µM]

## CC1(C)CCCC2(C)C1C(O)C=C(CO)C2(O)C(=O)O (centres undefined)
C33A
  Potency: inactive
CAOV3
  Potency: inactive
CASKI
  Potency: inactive
